According to article PMC5540273 (PLoS ONE, 2017):

Experiments:
Settings in all cases: concentration: 1 μM, replicates: in singlicate; n = 1
[1] = tested on: JAK1(JH2domain-pseudokinase)
[2] = tested on: JAK2(JH1domain-catalytic)
[3] = tested on: JAK3(JH1domain-catalytic)
JNK1 = tested on: T1, JNK1
T1 construct: gene MAPK8

JNK2 = tested on: T2, JNK2
T2 construct: gene MAPK9

JNK3 = tested on: T3, JNK3
T3 construct: gene MAPK10

KIT-autoinhibited = tested on: KIT-autoinhibited
KIT = tested on: KIT
LATS1 = tested on: LATS1
LATS2 = tested on: LATS2
LCK = tested on: LCK
LIMK1 = tested on: LIMK1
LIMK2 = tested on: LIMK2
LKB1 = tested on: T4, LKB1
T4 construct: gene STK11

LOK = tested on: T5, LOK
T5 construct: gene STK10

LRRK2 = tested on: LRRK2
LTK = tested on: LTK
LYN = tested on: LYN
LZK = tested on: T6, LZK
T6 construct: gene MAP3K13

MAK = tested on: MAK
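Note: KINOMEscan kinase panel screen.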

Structure (SMILES)	%Inh [1]	%Inh [2]	%Inh [3]	%Inh (JNK1)	%Inh (JNK2)	%Inh (JNK3)	%Inh (KIT-autoinhibited)	%Inh (KIT)	%Inh (LATS1)	%Inh (LATS2)	%Inh (LCK)	%Inh (LIMK1)	%Inh (LIMK2)	%Inh (LKB1)	%Inh (LOK)	%Inh (LRRK2)	%Inh (LTK)	%Inh (LYN)	%Inh (LZK)	%Inh (MAK)
COc1cccc(C(=O)Nc2cccc(Oc3ccc4nc(NC(=O)C5CC5)cn4n3)c2)c1	8%	13%	0%	0%	10%	0%	99.7%	100%	0%	0%	99.2%	19%	23%	0%	96.2%	3%	27%	92.9%	0%	0%
Cl.Cl.NCC(NC(=O)c1cc(-c2ccccc2)c(-c2ccnc3[nH]ccc23)s1)c1ccccc1 (stereo not drawn) [GSK1321561]	0%	41%	50%	48%	57%	45%	0%	12%	3%	11%	87%	0%	0%	0%	0%	0%	21%	66%	0%	23%
CCCCc1nn2ncccc2c1-c1ccnc(Nc2ccc(N3CCN(C)CC3)cc2)n1 [GW684941]	4%	87%	27%	95.1%	98.9%	97.6%	97%	100%	0%	0%	99.1%	70%	97%	0%	60%	60%	0%	83%	28%	20%
CC(=O)N1CCN(c2ccc(Nc3nccc(-c4sc(C(C)C)nc4-c4cccc(NS(=O)(=O)c5cccc(Cl)c5)c4)n3)cn2)CC1 [GSK1660437]	0%	40%	82%	13%	16%	11%	0%	96.1%	0%	0%	98.6%	98.4%	100%	0%	96.8%	24%	23%	74%	29%	35%
O=C(Nc1n[nH]c2nc(-c3ccc(O)cc3)ccc12)C1CC1 [SB-710363]	33%	53%	62%	25%	13%	2%	0%	12%	17%	10%	24%	2%	0%	9%	27%	0%	58%	23%	0%	90.7%
Nc1ncnc2c1nc(-c1ccccc1)n2-c1ccccc1 [SKF-97293]	6%	62%	7%	11%	17%	0%	11%	0%	35%	0%	6%	0%	2%	60%	21%	58%	9%	8%	4%	27%
Cn1cc(-c2ccc3c(c2)CCN3C(=O)Cc2cccc(Cl)c2)c2c(N)ncnc21 [GSK2606590]	0%	16%	0%	15%	42%	6%	26%	100%	0%	0%	44%	3%	52%	0%	98.1%	29%	47%	15%	0%	6%
Nc1n[nH]c2cnc(-c3ccccc3)cc12 [SB-642124]	0%	75%	91%	13%	0%	6%	12%	0%	0%	2%	0%	19%	1%	0%	0%	12%	0%	3%	0%	37%
COc1cc2c(cc1OCCN1CCNCC1)ncc1c3ccc(C#N)cc3[nH]c21	45%	64%	85%	13%	0%	0%	55%	70%	0%	42%	45%	0%	0%	15%	42%	99.3%	0%	0%	100%	2%
O=C(Nc1cccc(-c2nn3ccccc3c2-c2ccnc(Nc3cccc(C(F)(F)F)c3)n2)c1)c1c(F)cccc1F [GSK292658]	0%	26%	0%	3%	0%	0%	0%	94.6%	0%	6%	95.2%	0%	5%	0%	80%	1%	3%	72%	0%	25%
CC(C)(C)c1ccc2nccc(Nc3cccc(O)c3)c2c1 [GW856795]	0%	36%	35%	32%	23%	15%	9%	26%	10%	0%	85%	0%	1%	29%	0%	36%	18%	22%	0%	40%
FC(F)(F)c1ccc(/C=C/c2cncnc2Nc2ccc3[nH]c(Cc4ccccc4)nc3c2)cc1 [GW709199]	2%	65%	0%	0%	0%	0%	0%	0%	19%	0%	9%	0%	0%	0%	13%	0%	0%	1%	0%	18%
Nc1ncc(-c2ccc3nccc(-c4ccncc4)c3c2)cc1S(=O)(=O)N1CCOCC1 [GSK1627798]	0%	0%	0%	26%	19%	10%	0%	16%	0%	0%	20%	0%	0%	0%	0%	0%	0%	0%	0%	22%
C[C@@H]1CC[C@@H](C(=O)Nc2ccccc2)CN1c1cc(-c2ccc3c(N)n[nH]c3c2)nc(N)n1 [GSK2286062]	2%	0%	0%	0%	13%	1%	0%	18%	0%	2%	2%	0%	3%	20%	0%	0%	0%	0%	0%	22%
Cc1ccc(S(=O)(=O)Nc2ccc(Nc3nccc(Nc4cccc5[nH]ncc45)n3)cc2)cc1 [GSK581271]	16%	68%	3%	44%	27%	29%	0%	85%	0%	0%	39%	13%	0%	0%	0%	23%	10%	0%	0%	12%
O=C(Nc1cccc(Oc2ccc3nc(NC(=O)C4CC4)cn3n2)c1)c1ccccc1C(F)(F)F	7%	43%	29%	0%	0%	0%	91.5%	100%	0%	0%	72%	6%	7%	0%	95.1%	0%	39%	57%	0%	0%
COC(=O)Nc1nc2ccc(Oc3ccc(NC(=O)Nc4cc(C(F)(F)F)ccc4F)cc3)cc2n1C.Cl [GW692089]	0%	22%	0%	2%	37%	0%	5%	100%	0%	0%	65%	0%	0%	53%	99.2%	1%	33%	28%	49%	0%
COc1cc(Nc2nccc(-c3c(-c4cccc(NC(=O)c5c(F)cccc5F)c4)nn4ccccc34)n2)cc(OC)c1OC [GSK323521]	0%	11%	0%	12%	15%	3%	23%	100%	0%	11%	23%	2%	12%	0%	85%	0%	26%	28%	0%	9%
